Reference: PubChem BioAssay (EPA / NIEHS)
Values joined by “and” are separate entries in the source; they are usually repeats but may differ in a detail not shown here. Identical values can stand only once. Records with an inconclusive call do not appear. Active and inactive are the calls of the source. How the source made its calls, unless noted: active means hit-call score of the fitted dose curve at least 0.9, where 1 is the maximum; inactive means score below 0.9.

What was measured:
[1] = BSK_4H_Eotaxin3: BioMAP Diversity Plus: 4H Assay for Eotaxin 3 Biomarker Activity (AID 2283000); conditions: primary human endothelial cells (HUVEC); actives raise or lower the signal;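 on outcome: CCL26 protein level quantified by ELISA in parallel with SRB cytotoxicity check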
Procedure, shortened: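 Chemicals were added to human umbilical vein endothelium cultures, and Eotaxin-3 was quantified by ELISA at 24 h. Values were derived by bidirectional fitting with DMSO serving as negative control and activity baseline.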

[2] = biological target: human Peroxisome Proliferator-activated Receptor alpha (PPARa), PPARA (gene 5465) (UniProt Q07869); experiment: ATG_PPARa_TRANS: Attagene TRANS-FACTORIAL HepG2 Assay for human Peroxisome Proliferator-activated Receptor alpha (PPARa) (AID 2283001; active means hit-call score of the fitted dose curve at least 0.9, where 1 is the maximum)
Chain of human Peroxisome Proliferator-activated Receptor alpha (PPARa), PPARA (gene 5465) (Q07869 whole entry, looked up, the tested form may be a part): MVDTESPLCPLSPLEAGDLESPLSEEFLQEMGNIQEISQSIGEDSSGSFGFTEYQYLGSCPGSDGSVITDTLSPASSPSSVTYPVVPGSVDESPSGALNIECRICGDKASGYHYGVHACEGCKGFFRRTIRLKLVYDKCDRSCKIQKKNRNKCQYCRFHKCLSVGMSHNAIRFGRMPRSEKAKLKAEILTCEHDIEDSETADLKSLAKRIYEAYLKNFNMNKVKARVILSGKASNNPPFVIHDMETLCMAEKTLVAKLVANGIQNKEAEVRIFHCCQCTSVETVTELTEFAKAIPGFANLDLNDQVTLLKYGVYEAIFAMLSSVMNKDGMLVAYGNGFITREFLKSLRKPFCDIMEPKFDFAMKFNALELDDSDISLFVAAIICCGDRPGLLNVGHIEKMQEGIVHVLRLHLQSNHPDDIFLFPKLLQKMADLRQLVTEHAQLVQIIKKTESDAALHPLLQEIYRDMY
Procedure, shortened: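 Reporter transcripts quantified by RT-PCR plus capillary electrophoresis after 24 h treatment, fitted upward relative to DMSO. Cells: human HepG2 transiently carrying multiple GAL4-UAS reporter units driven by NR-Gal4 chimeras.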

[3] = biological target: human Peroxisome Proliferator-activated Receptor delta (PPARd), PPARD (gene 5467) (UniProt Q03181); experiment: ATG_PPARd_TRANS: Attagene TRANS-FACTORIAL HepG2 Assay for human Peroxisome Proliferator-activated Receptor delta (PPARd) (AID 2283002; active means hit-call score of the fitted dose curve at least 0.9, where 1 is the maximum)
Chain of human Peroxisome Proliferator-activated Receptor delta (PPARd), PPARD (gene 5467) (Q03181 whole entry, looked up, the tested form may be a part): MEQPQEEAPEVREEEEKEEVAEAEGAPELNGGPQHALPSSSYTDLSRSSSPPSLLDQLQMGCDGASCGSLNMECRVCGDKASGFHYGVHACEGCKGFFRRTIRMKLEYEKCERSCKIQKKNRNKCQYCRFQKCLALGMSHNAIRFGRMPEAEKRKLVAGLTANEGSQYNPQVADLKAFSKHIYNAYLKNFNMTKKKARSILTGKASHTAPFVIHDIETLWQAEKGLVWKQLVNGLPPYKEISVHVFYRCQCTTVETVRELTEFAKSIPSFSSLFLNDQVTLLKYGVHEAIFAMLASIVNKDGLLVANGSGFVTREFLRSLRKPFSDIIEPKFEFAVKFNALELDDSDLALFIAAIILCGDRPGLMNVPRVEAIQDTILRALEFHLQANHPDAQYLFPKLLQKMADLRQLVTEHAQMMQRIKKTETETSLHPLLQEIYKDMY
Procedure, shortened: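 Transient HepG2 transfection (multiple GAL4-UAS RTUs, chimeric receptor-Gal4); 24 h dosing; total RNA → oligo(dT) RT → PCR → 6-FAM primer extension → HpaI cut → CE. Positive direction vs DMSO.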

[4] = BSK_3C_Proliferation: Cell Proliferation Assessment in the BioMAP Diversity Plus: 3C Assay (AID 2283006); conditions: primary human endothelial cells (HUVEC);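 on AC50: potency may reflect either rise or fall in cell number versus DMSO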
Procedure, shortened: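 Cells (human umbilical vein endothelial, sub-confluent) receive test chemical; after 48 h they are fixed in 10% trichloroacetic acid, stained with 0.1% SRB and read at 560 nm. Activity is referenced to DMSO, fitting increases and decreases.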

[5] = biological target: Nuclear receptor subfamily 1 group I member 2 (Homo sapiens) (UniProt O75469); experiment: ATG_PXR_TRANS: Attagene TRANS-FACTORIAL HepG2 Assay for human Pregnane X Receptor (PXR) (AID 2283008; active means hit-call score of the fitted dose curve at least 0.9, where 1 is the maximum)
Chain of Nuclear receptor subfamily 1 group I member 2 (Homo sapiens) (O75469 whole entry, looked up, the tested form may be a part): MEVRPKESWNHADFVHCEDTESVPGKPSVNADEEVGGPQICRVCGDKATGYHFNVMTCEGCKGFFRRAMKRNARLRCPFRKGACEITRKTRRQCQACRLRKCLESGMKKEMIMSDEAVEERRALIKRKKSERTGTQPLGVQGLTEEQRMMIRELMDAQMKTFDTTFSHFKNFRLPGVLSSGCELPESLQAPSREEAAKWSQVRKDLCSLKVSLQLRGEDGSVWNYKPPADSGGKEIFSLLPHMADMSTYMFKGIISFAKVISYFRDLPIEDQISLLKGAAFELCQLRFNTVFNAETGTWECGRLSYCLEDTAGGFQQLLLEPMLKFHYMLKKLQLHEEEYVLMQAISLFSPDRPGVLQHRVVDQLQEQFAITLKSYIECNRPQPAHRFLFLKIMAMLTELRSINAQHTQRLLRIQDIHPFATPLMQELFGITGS
Procedure, shortened: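 Trans-factorial format: exogenous NR-Gal4 fusion activity, not endogenous factor, in transfected human HepG2 liver cells. After 24 h dosing, RNA isolated, reverse-transcribed, amplified and resolved by capillary electrophoresis; induction scored versus DMSO.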

[6] = biological target: Retinoic acid receptor RXR-alpha (Homo sapiens) (UniProt P19793); experiment: ATG_RXRa_TRANS: Attagene TRANS-FACTORIAL HepG2 Assay for human Retinoid X Receptor alpha (RXRa) (AID 2283012; active means hit-call score of the fitted dose curve at least 0.9, where 1 is the maximum)
Chain of Retinoic acid receptor RXR-alpha (Homo sapiens) (P19793 whole entry, looked up, the tested form may be a part): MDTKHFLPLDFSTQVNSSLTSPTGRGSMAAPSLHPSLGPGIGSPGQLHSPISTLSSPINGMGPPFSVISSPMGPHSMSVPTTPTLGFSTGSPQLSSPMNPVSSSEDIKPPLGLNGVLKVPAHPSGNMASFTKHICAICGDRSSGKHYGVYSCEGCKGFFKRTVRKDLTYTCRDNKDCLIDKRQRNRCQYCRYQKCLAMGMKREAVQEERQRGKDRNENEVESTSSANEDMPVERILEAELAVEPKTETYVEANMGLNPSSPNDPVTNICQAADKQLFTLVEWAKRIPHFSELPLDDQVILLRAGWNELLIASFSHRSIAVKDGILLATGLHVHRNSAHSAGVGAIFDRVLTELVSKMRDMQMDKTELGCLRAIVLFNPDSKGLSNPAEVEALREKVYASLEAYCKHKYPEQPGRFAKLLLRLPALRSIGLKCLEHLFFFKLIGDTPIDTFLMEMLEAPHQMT
Procedure, shortened: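 Measures exogenous chimeric NR-GAL4 activity in transfected HepG2 liver cells after 24 h of dosing. Induced reporter mRNA was detected by RT-PCR with capillary electrophoresis, and gain of signal was analysed against DMSO.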

[7] = biological target: human Thyroid Receptor alpha (THRa1), THRA (gene 7067) (UniProt P10827); experiment: ATG_THRa1_TRANS: Attagene TRANS-FACTORIAL HepG2 Assay for human Thyroid Receptor alpha (THRa1) (AID 2283014; active means hit-call score of the fitted dose curve at least 0.9, where 1 is the maximum)
Chain of human Thyroid Receptor alpha (THRa1), THRA (gene 7067) (P10827 whole entry, looked up, the tested form may be a part): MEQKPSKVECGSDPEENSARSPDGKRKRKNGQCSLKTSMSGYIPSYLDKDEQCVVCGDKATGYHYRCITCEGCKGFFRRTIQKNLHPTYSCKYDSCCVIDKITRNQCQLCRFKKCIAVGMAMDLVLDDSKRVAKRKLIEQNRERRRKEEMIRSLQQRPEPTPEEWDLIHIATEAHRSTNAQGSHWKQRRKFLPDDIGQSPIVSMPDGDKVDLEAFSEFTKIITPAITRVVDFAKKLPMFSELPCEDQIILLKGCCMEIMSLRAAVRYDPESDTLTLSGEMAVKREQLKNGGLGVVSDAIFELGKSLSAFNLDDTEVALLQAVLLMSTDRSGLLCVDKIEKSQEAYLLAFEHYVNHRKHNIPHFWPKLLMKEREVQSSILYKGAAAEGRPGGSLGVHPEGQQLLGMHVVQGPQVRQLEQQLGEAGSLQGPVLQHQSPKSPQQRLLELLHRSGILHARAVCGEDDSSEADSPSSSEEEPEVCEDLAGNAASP
Procedure, shortened: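 Reporter transcript induction, read by capillary electrophoresis of 6-FAM-labelled RT-PCR products, reflects activity of a transfected THRa1-Gal4 fusion in HepG2 liver cells. Cells were dosed for 24 h; activity was fitted in the positive direction against DMSO.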

[8] = read-out: E-selectin (Homo sapiens) (UniProt P16581); experiment: BSK_3C_Eselectin: BioMAP Diversity Plus: 3C Assay for Eselectin Biomarker Activity (AID 2283015); conditions: primary human endothelial cells (HUVEC); actives raise or lower the signal;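 on outcome: cell surface E-selectin protein quantified by ELISA 24 h after dosing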
Procedure, shortened: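 ELISA read-out of E-selectin on endothelial monolayers after 24 h chemical treatment. Human umbilical vein primary cells served as the system, with DMSO defining baseline activity for bidirectional fitting.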

[9] = read-out: Interleukin-1 alpha (IL1a), IL1A (gene 3552); experiment: BSK_BE3C_IL1a: BioMAP Diversity Plus: BE3C Assay for Interleukin-1 alpha (IL1a) Biomarker Activity (AID 2283016); conditions: primary human bronchial epithelial cells; actives raise or lower the signal
Procedure, shortened: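 Signal from IL-1a ELISA, taken 24 h after chemical dosing of human bronchial epithelial cells, is compared with DMSO as baseline using bidirectional curve fitting.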

[10] = read-out: Monocyte Chemoattractant Protein-1 (MCP1), CCL2 (gene 6347); experiment: BSK_3C_MCP1: BioMAP Diversity Plus: 3C Assay for Monocyte Chemoattractant Protein-1 (MCP1) Biomarker Activity (AID 2283017); conditions: primary human endothelial cells (HUVEC); actives raise or lower the signal
Procedure, shortened: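 ELISA read-out of MCP-1 from human umbilical vein endothelial cell cultures harvested 24 h post-dosing. Gain or loss of signal was fitted relative to DMSO.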

[11] = read-out: Monocyte Chemoattractant Protein-1 (MCP1), CCL2 (gene 6347); experiment: BSK_4H_MCP1: BioMAP Diversity Plus: 4H Assay for Monocyte Chemoattractant Protein-1 (MCP1) Biomarker Activity (AID 2283018); conditions: primary human endothelial cells (HUVEC); actives raise or lower the signal
Procedure, shortened: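 Endothelial cells from umbilical vein were treated with test chemical, then after 24 h MCP-1 levels were quantified by ELISA; endpoint values came from bidirectional fitting with DMSO as baseline of activity.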

[12] = read-out: Human Leukocyte Antigen - DR isotype (HLADR), HLA-DRA (gene 3122); experiment: BSK_3C_HLADR: BioMAP Diversity Plus: 3C Assay for Human Leukocyte Antigen - DR isotype (HLADR) Biomarker Activity (AID 2283019); conditions: primary human endothelial cells (HUVEC); actives raise or lower the signal;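 on outcome: ELISA of cell-surface HLA-DR on HUVEC 24 h after dosing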
Procedure, shortened: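 ELISA readout of surface HLA-DR on human umbilical vein endothelium, taken 24 h after chemical treatment. Gain- and loss-of-signal were both fitted relative to DMSO.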

[13] = read-out: Intercellular Adhesion Molecule 1 (ICAM1), ICAM1 (gene 3383); experiment: BSK_3C_ICAM1: BioMAP Diversity Plus: 3C Assay for Intercellular Adhesion Molecule 1 (ICAM1) Biomarker Activity (AID 2283003); conditions: primary human endothelial cells (HUVEC); actives raise or lower the signal
Procedure, shortened: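 Chemicals are dosed onto primary human umbilical vein endothelium (3C system). After 24 h, ICAM-1 is measured by ELISA, and responses are fitted bidirectionally relative to DMSO.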

[14] = biological target: human Retinoic Acid Receptor beta (RARb), RARB (gene 5915) (UniProt P10826); experiment: ATG_RARb_TRANS: Attagene TRANS-FACTORIAL HepG2 Assay for human Retinoic Acid Receptor beta (AID 2283004; active means hit-call score of the fitted dose curve at least 0.9, where 1 is the maximum)
Procedure, shortened: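 Transient transfection of HepG2 with multiple reporter units → chemical dosing, 24 h → total RNA isolation → RT with oligo(dT) → reporter-specific PCR, 6-FAM primer extension, HpaI digest → capillary electrophoresis. Positive direction vs DMSO control.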

[15] = biological target: Peroxisome proliferator-activated receptor gamma (Homo sapiens) (UniProt P37231); experiment: ATG_PPARg_TRANS: Attagene TRANS-FACTORIAL HepG2 Assay for human Peroxisome Proliferator-activated Receptor-gamma (PPARg) (AID 2283007; active means hit-call score of the fitted dose curve at least 0.9, where 1 is the maximum)
Chain of Peroxisome proliferator-activated receptor gamma (Homo sapiens) (P37231 whole entry, looked up): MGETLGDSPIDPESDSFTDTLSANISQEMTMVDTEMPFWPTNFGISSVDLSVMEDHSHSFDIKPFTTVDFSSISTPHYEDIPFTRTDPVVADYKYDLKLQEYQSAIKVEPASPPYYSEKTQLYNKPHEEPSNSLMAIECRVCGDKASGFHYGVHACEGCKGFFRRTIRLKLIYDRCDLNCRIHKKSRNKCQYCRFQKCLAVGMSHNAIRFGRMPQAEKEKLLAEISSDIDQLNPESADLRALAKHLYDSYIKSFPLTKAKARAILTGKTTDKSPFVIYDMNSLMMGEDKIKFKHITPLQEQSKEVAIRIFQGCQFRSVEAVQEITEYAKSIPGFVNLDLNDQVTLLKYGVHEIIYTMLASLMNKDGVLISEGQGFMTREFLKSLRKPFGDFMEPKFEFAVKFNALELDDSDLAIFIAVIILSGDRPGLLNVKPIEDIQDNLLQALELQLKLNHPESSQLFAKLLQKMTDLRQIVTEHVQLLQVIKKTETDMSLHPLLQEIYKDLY
Procedure, shortened: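 Human hepatoma HepG2, transient MRTU transfection, 24 h treatment. mRNA reporter signal by RT-PCR plus capillary electrophoresis, fluorescence detection; fitted for increase over DMSO negative control.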

[16] = biological target: human Retinoic Acid Receptor gamma (RARg), RARG (gene 5916) (UniProt P13631); experiment: ATG_RARg_TRANS: Attagene TRANS-FACTORIAL HepG2 Assay for human Retinoic Acid Receptor gamma (RARg) (AID 2283009; active means hit-call score of the fitted dose curve at least 0.9, where 1 is the maximum)
Procedure, shortened: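 TRANS format measured activity of exogenous NR-GAL4 fusion (RARg) in transfected HepG2 liver cells after 24 h dosing. Induced reporter RNA was detected by RT-PCR/capillary electrophoresis fluorescence, analysed in the positive direction against DMSO.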

[17] = biological target: human RAR-related Orphan Receptor beta (RORb), RORB (gene 6096) (UniProt Q92753); experiment: ATG_RORb_TRANS: Attagene TRANS-FACTORIAL HepG2 Assay for human RAR-related Orphan Receptor beta (RORb) (AID 2283010; active means hit-call score of the fitted dose curve at least 0.9, where 1 is the maximum)
Chain of human RAR-related Orphan Receptor beta (RORb), RORB (gene 6096) (Q92753 whole entry, looked up, the tested form may be a part): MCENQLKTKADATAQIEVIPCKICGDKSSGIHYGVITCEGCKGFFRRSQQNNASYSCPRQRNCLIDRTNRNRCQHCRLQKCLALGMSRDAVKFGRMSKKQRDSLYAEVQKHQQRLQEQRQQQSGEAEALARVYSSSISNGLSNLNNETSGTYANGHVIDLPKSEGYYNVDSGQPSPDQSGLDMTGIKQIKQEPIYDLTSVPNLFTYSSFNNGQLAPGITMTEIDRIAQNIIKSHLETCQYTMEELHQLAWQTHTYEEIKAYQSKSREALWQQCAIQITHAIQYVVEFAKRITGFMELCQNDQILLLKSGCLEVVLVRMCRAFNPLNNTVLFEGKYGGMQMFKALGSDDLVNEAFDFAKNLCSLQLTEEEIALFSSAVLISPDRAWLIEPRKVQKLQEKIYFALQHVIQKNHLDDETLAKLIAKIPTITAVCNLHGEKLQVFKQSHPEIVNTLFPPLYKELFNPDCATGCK
Procedure, shortened: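 Transfect HepG2 with multiple GAL4-UAS reporter transcription units; dose chemicals for 24 h; isolate RNA, reverse-transcribe and PCR-amplify reporter sequences; label, digest and resolve fragments by capillary electrophoresis; fit increases relative to DMSO.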

[18] = biological target: human RAR-related Orphan Receptor gamma (RORg), RORC (gene 6097) (UniProt P51449); experiment: ATG_RORg_TRANS: Attagene TRANS-FACTORIAL HepG2 Assay for human RAR-related Orphan Receptor gamma (RORg) (AID 2283011; active means hit-call score of the fitted dose curve at least 0.9, where 1 is the maximum)
Chain of human RAR-related Orphan Receptor gamma (RORg), RORC (gene 6097) (P51449 whole entry, looked up, the tested form may be a part): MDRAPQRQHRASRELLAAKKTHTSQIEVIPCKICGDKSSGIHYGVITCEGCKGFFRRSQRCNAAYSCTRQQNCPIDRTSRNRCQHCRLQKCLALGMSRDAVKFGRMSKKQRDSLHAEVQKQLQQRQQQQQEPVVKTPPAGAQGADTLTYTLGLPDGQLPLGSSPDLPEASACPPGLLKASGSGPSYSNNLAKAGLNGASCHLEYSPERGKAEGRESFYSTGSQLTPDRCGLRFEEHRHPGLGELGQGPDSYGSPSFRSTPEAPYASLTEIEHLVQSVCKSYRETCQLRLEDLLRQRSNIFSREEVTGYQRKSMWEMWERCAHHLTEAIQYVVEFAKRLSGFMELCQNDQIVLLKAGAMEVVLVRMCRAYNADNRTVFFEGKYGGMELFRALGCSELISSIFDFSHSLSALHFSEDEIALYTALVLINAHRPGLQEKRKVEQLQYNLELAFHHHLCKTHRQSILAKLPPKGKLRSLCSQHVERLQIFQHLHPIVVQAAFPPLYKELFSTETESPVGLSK
Procedure, shortened: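 First, HepG2 liver cells were transfected with GAL4-UAS-driven reporter constructs and the RORg-Gal4 fusion. Next, they were treated with chemical for 24 h. Finally, reporter mRNA was quantified by RT-PCR and capillary electrophoresis, with upward activity fitted against DMSO.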

[19] = biological target: human Retinoid X Receptor beta (RXRb), RXRB (gene 6257) (UniProt P28702); experiment: ATG_RXRb_TRANS: Attagene TRANS-FACTORIAL HepG2 Assay for human Retinoid X Receptor beta (RXRb) (AID 2283013; active means hit-call score of the fitted dose curve at least 0.9, where 1 is the maximum)
Procedure, shortened: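 Chimeric receptor-Gal4 activity was assessed in transiently transfected human HepG2 cells after 24 h exposure. Transcripts from GAL4-UAS reporters were quantified by fluorescent RT-PCR and capillary electrophoresis, with DMSO as negative control and baseline.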

[20] = biological target: Retinoic acid receptor alpha (Homo sapiens) (UniProt P10276); experiment: ATG_RARa_TRANS: Attagene TRANS-FACTORIAL HepG2 Assay for human Retinoic Acid Receptor alpha (RARa) (AID 2283005; active means hit-call score of the fitted dose curve at least 0.9, where 1 is the maximum)
Chain of Retinoic acid receptor alpha (Homo sapiens) (P10276 whole entry, looked up, the tested form may be a part): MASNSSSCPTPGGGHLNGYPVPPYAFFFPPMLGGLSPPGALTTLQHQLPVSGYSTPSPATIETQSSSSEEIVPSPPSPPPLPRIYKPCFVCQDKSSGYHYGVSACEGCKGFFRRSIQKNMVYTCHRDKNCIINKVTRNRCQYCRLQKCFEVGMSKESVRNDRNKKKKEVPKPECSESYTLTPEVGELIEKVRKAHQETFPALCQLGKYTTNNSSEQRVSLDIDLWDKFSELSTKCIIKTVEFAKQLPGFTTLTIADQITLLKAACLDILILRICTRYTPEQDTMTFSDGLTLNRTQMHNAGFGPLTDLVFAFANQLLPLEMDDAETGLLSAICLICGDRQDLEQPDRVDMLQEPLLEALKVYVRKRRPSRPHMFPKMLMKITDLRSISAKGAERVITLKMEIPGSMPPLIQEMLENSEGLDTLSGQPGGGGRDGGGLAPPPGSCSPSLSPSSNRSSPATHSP
Procedure, shortened: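 Reporter transcripts, measured by RT-PCR with fluorescent labeling and capillary electrophoresis after 24 h dosing, reflect activity of an exogenous human RARa–GAL4 fusion in transiently transfected HepG2. Fitted for increase relative to DMSO.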

Chain of E-selectin (Homo sapiens) (P16581 whole entry, looked up): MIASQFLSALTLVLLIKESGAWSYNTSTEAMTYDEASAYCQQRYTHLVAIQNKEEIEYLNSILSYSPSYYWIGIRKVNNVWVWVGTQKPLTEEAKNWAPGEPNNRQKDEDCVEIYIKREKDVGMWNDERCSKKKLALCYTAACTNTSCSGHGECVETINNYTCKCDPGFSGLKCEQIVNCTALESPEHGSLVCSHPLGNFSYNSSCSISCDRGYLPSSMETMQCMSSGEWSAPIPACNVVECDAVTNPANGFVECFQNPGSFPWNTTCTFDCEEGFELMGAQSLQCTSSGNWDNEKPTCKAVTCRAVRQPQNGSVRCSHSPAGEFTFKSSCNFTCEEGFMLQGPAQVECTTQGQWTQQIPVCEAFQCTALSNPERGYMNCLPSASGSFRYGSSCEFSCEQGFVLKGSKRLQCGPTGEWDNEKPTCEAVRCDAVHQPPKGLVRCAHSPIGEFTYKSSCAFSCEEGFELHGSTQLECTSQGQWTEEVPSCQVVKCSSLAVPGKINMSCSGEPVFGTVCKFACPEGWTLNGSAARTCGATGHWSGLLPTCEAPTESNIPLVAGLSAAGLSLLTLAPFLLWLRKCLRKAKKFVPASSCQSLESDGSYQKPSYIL

Compound: FC(F)(F)C(F)(F)C(F)(F)C(F)(F)C(F)(F)C(F)(F)C(F)(F)CCI
- outcome [1]: inactive
- outcome [2]: inactive
- outcome [3]: inactive
- outcome [4]: inactive
- outcome [5]: inactive
- outcome [6]: inactive
- outcome [7]: inactive
- outcome [8]: inactive
- outcome [9]: inactive
- outcome [10]: inactive
- outcome [11]: inactive
- outcome [12]: inactive

Compound: O=C(c1ccccc1)c1ccc(O)cc1O
- outcome [1]: inactive
- outcome [2]: inactive
- outcome [13]: inactive
- outcome [14]: inactive
- outcome [4]: inactive
- AC50 [15]: 42.5 µM (active)
- outcome [5]: inactive
- outcome [16]: inactive
- outcome [17]: inactive
- outcome [18]: inactive
- AC50 [19]: 35 µM (active)
- outcome [7]: inactive
- outcome [8]: inactive
- outcome [9]: inactive
- outcome [10]: inactive
- outcome [11]: inactive
- outcome [12]: inactive

Compound: C[C@]12CC[C@H]3C(=CCc4cc(O)ccc43)[C@@H]1CCC2=O
- outcome [1]: inactive
- outcome [2]: inactive
- outcome [3]: inactive
- outcome [14]: inactive
- outcome [20]: inactive
- AC50 [4]: 32.1 µM (active)
- outcome [15]: inactive
- AC50 [5]: 26.6 µM (active)
- outcome [16]: inactive
- outcome [17]: inactive
- outcome [6]: inactive
- outcome [7]: inactive
- outcome [8]: inactive
- outcome [9]: inactive
- outcome [10]: inactive
- outcome [11]: inactive
- AC50 [12]: 20 µM (active)

Compound: Brc1nc2ccccc2s1
- outcome [1]: inactive
- outcome [2]: inactive
- outcome [3]: inactive
- outcome [4]: inactive
- AC50 [15]: 23.5 µM (active)
- outcome [6]: inactive
- outcome [8]: inactive
- outcome [9]: inactive
- outcome [10]: inactive
- outcome [11]: inactive
- outcome [12]: inactive

Compound: C=CC(=O)OCCC(F)(F)C(F)(F)C(F)(F)C(F)(F)F
- outcome [1]: inactive
- outcome [2]: inactive
- outcome [3]: inactive
- AC50 [4]: 30 µM (active) and 32.6 µM (active)
- outcome [15]: inactive
- outcome [5]: inactive
- outcome [18]: inactive
- outcome [6]: inactive
- AC50 [8]: 33.7 µM (active) and 30 µM (active)
- outcome [9]: inactive
- outcome [10]: inactive
- outcome [11]: inactive
- outcome [12]: inactive

Compound: O=C1C=CC(=O)N1c1ccc(Cc2ccc(N3C(=O)C=CC3=O)cc2)cc1
- AC50 [1]: 6.05 µM (active)
- outcome [2]: inactive
- outcome [3]: inactive
- outcome [20]: inactive
- AC50 [4]: 3.52 µM (active)
- outcome [15]: inactive
- outcome [5]: inactive
- outcome [17]: inactive
- outcome [18]: inactive
- outcome [6]: inactive
- outcome [7]: inactive
- AC50 [8]: 8.52 µM (active)
- AC50 [9]: 3.26 µM (active)
- AC50 [10]: 8.09 µM (active)
- AC50 [11]: 7.61 µM (active)
- AC50 [12]: 5.74 µM (active)

Compound: NC(=O)C(F)(F)C(F)(F)C(F)(F)C(F)(F)C(N)=O
- outcome [1]: inactive
- outcome [2]: inactive
- outcome [3]: inactive
- outcome [4]: inactive
- outcome [15]: inactive
- outcome [5]: inactive
- outcome [17]: inactive
- outcome [7]: inactive
- outcome [8]: inactive
- outcome [9]: inactive
- outcome [10]: inactive
- outcome [11]: inactive
- outcome [12]: inactive
